Assay outcomes as filed in PubChem BioAssay.
Shown is part of a subset that was picked to be rich in hits.
DAT uptake mod: modulates human dopamine transporter uptake under cocaine. actives 1.3% (n = 110,000). B-score at 10 µM. LLC-PK1 hDAT cells, [14C]-dopamine uptake with cocaine IC80; actives deviate in either direction. Q01959;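 active = Z score or B-score, a plate-position-corrected score, falls beyond the plate's 99.7% confidence bounds, in either direction; inactive = both scores lie inside the 99.7% bounds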;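 also: scored against the spread of the other compound wells on the same plate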
Target sequence (Q01959 whole entry, looked up): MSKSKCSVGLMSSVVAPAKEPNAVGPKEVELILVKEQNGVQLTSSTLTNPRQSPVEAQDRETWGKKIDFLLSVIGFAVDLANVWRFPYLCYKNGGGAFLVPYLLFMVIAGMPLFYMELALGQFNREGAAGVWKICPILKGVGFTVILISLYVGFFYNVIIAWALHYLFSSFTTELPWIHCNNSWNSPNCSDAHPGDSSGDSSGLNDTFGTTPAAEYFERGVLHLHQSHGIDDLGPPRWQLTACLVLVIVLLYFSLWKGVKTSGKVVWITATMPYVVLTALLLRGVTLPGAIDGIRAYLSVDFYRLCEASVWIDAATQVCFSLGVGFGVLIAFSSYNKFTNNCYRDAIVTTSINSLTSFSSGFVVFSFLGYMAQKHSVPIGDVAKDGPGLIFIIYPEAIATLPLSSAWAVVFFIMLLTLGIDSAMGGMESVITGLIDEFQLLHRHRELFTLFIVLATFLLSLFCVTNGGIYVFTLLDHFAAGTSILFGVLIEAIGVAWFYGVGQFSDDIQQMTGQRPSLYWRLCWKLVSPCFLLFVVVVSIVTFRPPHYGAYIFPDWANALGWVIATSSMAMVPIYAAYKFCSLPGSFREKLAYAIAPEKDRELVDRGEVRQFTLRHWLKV
BAP1 block: blocks human BAP1 ubiquitin-AMC hydrolysis | actives 0.48% (n = 72,000) | calls only at 20 µM | Q92560 | recombinant BAP1, Ub-AMC hydrolysis fluorescence kinetic; hits give low values;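 active = activity remaining at or below 50% of control, provided the compound also passes the data quality filters; inactive = the rest, including low values that fail the filters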;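 also: 100% = DMSO wells rate and 0% = substrate alone blank rate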
D1 mod: allosteric modulators of human D1 dopamine receptor; AID 641; HEK293 D1, CRE-luciferase, dopamine EC30 potentiation; actives deviate in either direction; actives 5.9% (n = 58,000); B-score at 10 µM; P21728;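 active = luminescence count or its row- and column-corrected plate score outside the 99.7% band of the plate's sample wells, on either side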
D1 mod confirm: confirmation of human D1 dopamine receptor allosteric modulators; HEK293 D1 CRE-luciferase, dopamine EC30 potentiation; hits give high values; actives 88% (n = 2,200); luminescence at 10 µM; shares compounds with D1 mod;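 active = luminescence in either of two replicates above the same-plate mean plus 3 SD of the low-dose dopamine control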
D1 ag no DA: activates D1 CRE-luciferase signal without dopamine present. shares compounds with D1 mod. HEK293 D1 CRE-luciferase, luminescence, no dopamine; hits give high values. luminescence at 10 µM. actives 0.8% (n = 1,900). AID 646; in the data active = luminescence above about 3900
Isoprot counter: isoproterenol response counter-screen activity for D1 modulators. shares compounds with D1 mod. HEK293 D1 CRE-luciferase, isoproterenol EC30 counter-screen; hits give high values. luminescence at 10 µM. actives 63% (n = 2,200). AID 647;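 active = luminescence in either replicate above plate mean of wells with a partly effective reference agonist dose plus 3 SD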;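 also: isoproterenol raises cAMP through native beta-adrenoceptor Gs so signal bypasses D1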
The depositor's hits bear a star; i = inactive; nt = no result shown.

SMILES	DAT uptake mod	BAP1 block	D1 mod	D1 mod confirm	D1 ag no DA	Isoprot counter
O=C(CCSc1nnc2scc(-c3ccccc3)n12)NCc1ccc2c(c1)OCO2	0.58	i	7.3*	11856*	1504	5108*
COC(=O)c1ccccc1NC(=O)COc1ccc(S(=O)(=O)N2CCCC2)cc1C	0.81	nt	3.2*	5776*	1512	2704
O=C(COc1cccc(Br)c1)Nc1ccc(SC(F)F)cc1	nt	i	nt	nt	nt	nt
COc1ccc(CN2CCCN(Cc3ccc(OC)cc3)C2c2ccc(F)cc2)cc1	nt	i	nt	nt	nt	nt
CCCCOC(=O)C1=C(C)NC(=O)NC1c1ccc(OC)c(OC)c1 (centres undefined)	nt	i	nt	nt	nt	nt
CCc1nnc(NC(=O)CSc2nc3cccnc3n2C2CCCCC2)s1	0.87	i	6.2*	8624*	1648	3328*
c1ccc2c(N3CCCC3)nc(-c3ccncc3)nc2c1	1.1	i	9.2*	18800*	1668	5336*
O=C(Nc1ccc2oc(-c3ccc(F)cc3)nc2c1)c1cccc([N+](=O)[O-])c1	nt	i	nt	nt	nt	nt
Cc1ccc(C23CC4CC(CC(Cl)(C4)C2)C3)cc1N	nt	i	nt	nt	nt	nt
NC(=O)c1cc2cc(Br)ccc2oc1=Nc1ccc(Oc2ccccc2)cc1	nt	i	nt	nt	nt	nt
Cc1nc(NC(=O)CSc2nc3cccnc3n2C2CCCCC2)sc1C	-0.69	i	1.6	nt	nt	nt
CCCCC(c1nnnn1C1CCCC1)N1CCN(C(=O)c2ccco2)CC1 (centres undefined)	1	i	-0.46	nt	nt	nt
CCOc1ccc(C(C)=O)cc1COC(=O)C1=COCCO1	1.3	i	4.7*	12532*	1772	3484*
CCc1cc2c(NCCCC(=O)O)ncnc2s1	nt	i	nt	nt	nt	nt
CC1=C(C(=O)Nc2ccccc2)C(c2cccnc2)n2nc(-c3cccnc3)nc2N1 (centres undefined)	0.052	i	-0.017	nt	nt	nt
O=c1c2ccccc2n(Cc2ccc(Cl)cc2)c(=O)n1Cc1ccco1	-0.65	i	8.5*	16764*	1488	3544*
COc1cc2c(cc1OC)-c1cc(OCCN3CCOCC3)nc(=O)n1CC2	-0.32	nt	3	nt	nt	nt
CC1CCc2sc(NC(=O)COc3ccc(Cl)cc3)c(C(N)=O)c2C1 (centres undefined)	nt	i	nt	nt	nt	nt
CCOC(=O)C1CCCN(C(=O)c2cc3nc(-c4cccc(OC)c4)cc(C(F)(F)F)n3n2)C1 (centres undefined)	2.7*	i	11*	14152*	1432	5168*
O=C(Nc1ccccc1)c1ccc(Br)o1	0.53	nt	nt	nt	nt	nt
Cn1cccc1Cc1nnc(SCC(=O)Nc2ccc3c(c2)OCO3)n1CCc1ccccc1	1.2	i	-0.23	nt	nt	nt
CCCCSc1nc2c(c(=O)[nH]c(=O)n2C)n1C(C)C	nt	i	nt	nt	nt	nt
COc1ccc(CNc2ccc(S(N)(=O)=O)cc2)c(OC)c1OC	0.84	i	5.3*	7284*	1472	3240*
CCC(=O)n1nc(NCc2ccc(OC)c(OC)c2)nc1NCc1ccc(OC)c(OC)c1	nt	i	6*	15072*	nt	5080*
CCC(Sc1nc2n[nH]c(C)c2c(=N)n1-c1ccc(C)c(Cl)c1)C(=O)N1CCOCC1 (centres undefined)	0.74	i	0.73	nt	nt	nt
SMILES	DAT uptake mod	BAP1 block	D1 mod	D1 mod confirm	D1 ag no DA	Isoprot counter
Oc1ccc(-c2nc3ncccn3c2Nc2ccc3c(c2)OCO3)cc1	-0.29	i	-0.59	nt	nt	nt
CC(=O)N1CCN(c2nc(-c3ccccc3)c3cc(Br)ccc3n2)CC1	nt	i	nt	nt	nt	nt
CC(=O)n1cc([C@@H]2C=C(C(=O)N3CCN(Cc4ccc5c(c4)OCO5)CC3)O[C@H](OCCCCO)C2)c2ccccc21	2.1	nt	nt	nt	nt	nt
c1ccc(C2=Nn3c(nnc3-c3ccncc3)SC2)cc1	-0.18	i	2.9*	9856*	1576	2808
N#Cc1cccc(-c2nnc(SCc3ccccc3C#N)o2)c1	1.1	i	2.7*	5456	1604	3568*
COc1ccc(Br)cc1C1Nc2ccc3ncccc3c2C2=C1C(=O)CCC2 (centres undefined)	nt	i	nt	nt	nt	nt
COc1ccc(-n2nnnc2-c2cccc(OC)c2)cc1	0.04	i	-0.054	nt	nt	nt
CCOC(=O)c1ccc(N2C(=O)c3n[nH]c(C)c3C2c2ccc(OC)cc2)cc1 (centres undefined)	1.3	i	0.35	nt	nt	nt
COc1ccc(CC(=O)NCc2ccc3c(c2)OCO3)cc1	-0.33	nt	nt	nt	nt	nt
CC(C)(C)C1CCc2onc(C(=O)NC3CCCC3)c2C1 (centres undefined)	-0.48	i	1.4	nt	nt	nt
O=C(CN(C(=O)CSc1nnc(COc2ccccc2)o1)c1ccc(F)cc1)NC1CCCCC1	-0.37	i	3.2*	5428	1512	2184
COC(=O)c1ccc(COC(=O)c2ccc(-n3cnnn3)cc2)o1	-0.024	i	6*	5052	nt	2264
CCCn1nc(NC(=O)c2ccco2)c2cc3ccc(C)cc3nc21	0.74	i	3.2	nt	nt	nt
